Test results published in PubChem BioAssay (EPA / NIEHS).
Where “and” joins values, the source holds several entries; their conditions need not be identical. Equal entries are not always repeated. Some compounds were tested as several samples or in several runs, with calls that do not always agree. Calls of active or inactive are those of the source. How the source made its calls: active means hit-call score of the fitted dose curve at least 0.9, where 1 is the maximum; inactive means score below 0.9.

Assay: BSK_4H_SRB: Viability Assessment in the BioMAP Diversity Plus: 4H Assay (AID 2283027);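 on AC50: curves fitted both ways versus DMSO so AC50 may be loss or gain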
Settings: primary human endothelial cells (HUVEC)
Description: BSK_4H is a cell-based, multiplexed-readout assay that uses umbilical vein endothelium, a human vascular primary cell, with measurements taken at 24 hours after chemical dosing in a 96-well plate.BSK_4H_SRB is an assay component measured in the BSK_4H assay. It measures […] related to cell death using Sulforhodamine staining technology.Data from the assay component BSK_4H_SRB was analyzed into 1 assay endpoint. This assay endpoint, BSK_4H_SRB, was analyzed with bidirectional fitting relative to DMSO as the negative control and baseline of activity. Using a type of viability reporter, gain or loss-of-signal activity can be used to understand changes in the signaling. Furthermore, this assay endpoint can be referred to as a primary readout, because this assay has produced multiple assay endpoints where this one serves a signaling function. To generalize the intended target to other relatable targets, this assay endpoint is annotated to the cell morphology intended target family, where the subfamily is cell conformation.
The levels of cell surface (or secreted, indicated by the prefix "s") biomarker endpoints were measured by ELISA. Overt cytotoxicity to cells in confluent adherent cultures (all systems other than the BT system) was assessed by measuring total protein levels using sulforhodamine B (SRB) staining in parallel cultures at the time of biomarker measurements, indicated as SRB endpoints. For proliferation assays for adherent cell types, individual cell types are cultured at sub-confluence and relative cell numbers quantified by SRB staining at time points optimized for each system (48 h: 3C and CASM3C systems; 72 h: BT and HDF3CGF systems; 96 h: SAg system). SRB was performed by staining cells with 0.1% SRB after fixation with 10% TCA and reading wells at 560 nm.Viability and proliferation of PBMC (T cells) was quantified by Alamar Blue reduction for the SAg and BT systems. For PBMC viability (referred to as PBMC Cytotoxicity within the assay endpoint names), cells were plated (75,000/well in a 96-well plate) and then chemical samples added for 1 h before addition of activators, SEB and TSST-1 (20 ng/mL final concentration each). Cells were incubated for 90 h. Then, Alamar Blue (20 uL/well) (Invitrogen, Cat DAL1100) was added for 6 h, and the plates were read with a fluorescence microplate reader at 546/580 nm (excitation/emission). For PBMC proliferation, cells were plated and activated as above but incubated for only 16 h prior to addition of Alamar Blue. Plates were read after 6 h.
In the case of `O=C(NC(=O)c1c(F)cccc1F)Nc1ccc(OC(F)(F)C(F)OC(F)(F)F)c(Cl)c1` (stereo not given), the outcome was “inactive”. For `CC(C)N(C(=O)COc1nnc(C(F)(F)F)s1)c1ccc(F)cc1`, the outcome was “inactive”. For `CCOc1nc(NC)nc(NC(=O)NS(=O)(=O)c2ccccc2C(=O)OC)n1`, the outcome was “inactive”. In the case of `CC(C)OC(=O)Nc1cccc(Cl)c1`, the outcome was “inactive”. With `Clc1ccccc1-c1nnc(-c2ccccc2Cl)nn1` the outcome was “inactive”. With `CCCN(CCC)c1c([N+](=O)[O-])cc(C(F)(F)F)cc1[N+](=O)[O-]` the outcome was “inactive”. With `O=C(O)COc1ccc(Cl)cc1Cl` the outcome was “inactive”. With `CC(C)(C)C(O)/C(=C\c1ccc(Cl)cc1Cl)n1cncn1` (stereo not given) the AC50 was 15.8 µM (active). For `COP(=S)(OC)Oc1ccc([N+](=O)[O-])cc1`, the AC50 was 5.97 µM (active). In the case of `Cc1cc(C)nc(NC(=O)NS(=O)(=O)c2ccccc2C(=O)OC2COC2)n1`, the outcome was “inactive”. In the case of `O=C(Nc1ccccc1)Nc1cnns1`, the outcome was “inactive”. In the case of `O=[N+]([O-])/N=C1\NCCN1Cc1ccc(Cl)nc1`, the outcome was “inactive”. With `CNC(=O)Oc1ccccc1OC(C)C` the outcome was “inactive”. In the case of `CCOC1Oc2ccc(OS(C)(=O)=O)cc2C1(C)C` (stereo not given), the outcome was “inactive”. For `CCCN(CCOc1c(Cl)cc(Cl)cc1Cl)C(=O)n1ccnc1`, the AC50 was 29.8 µM (active). For `CNC(=O)/C=C(\C)OP(=O)(OC)OC`, the outcome was “inactive”. With `O=C(O)C(F)(F)C(F)(F)C(F)(F)C(F)(F)C(F)(F)C(F)(F)C(F)(F)F` the outcome was “inactive”. In the case of `CCC(C)(C)C(=O)OC1=C(c2ccc(Cl)cc2Cl)C(=O)OC12CCCCC2`, the AC50 was 34.3 µM (active). With `COP(=O)(OC)OC=C(Cl)Cl` the outcome was “inactive”. With `CNC(=O)Oc1cccc(N=CN(C)C)c1` the outcome was “inactive”. For `O=[N+]([O-])c1c(Cl)c(Cl)c(Cl)c(Cl)c1Cl`, the outcome was “inactive”. In the case of `ClC1C(Cl)C(Cl)C(Cl)C(Cl)C1Cl` (stereo not given), the AC50 was 20 µM (active) and the outcome was “inactive”. In the case of `CC(C)(C)C(O)C(Oc1ccc(Cl)cc1)n1cncn1` (stereo not given), the outcome was “inactive”. For `O=S(=O)(O)C(F)(F)C(F)(F)C(F)(F)C(F)(F)C(F)(F)C(F)(F)C(F)(F)C(F)(F)F`, the outcome was “inactive”. With `Oc1ccc(Cl)cc1Cc1ccccc1` the AC50 was 28.1 µM (active) [middle of 7 runs]. With `CC[C@H](C)[C@H]1O[C@]2(C=C[C@@H]1C)C[C@@H]1C[C@@H](C/C=C(\C)[C@@H](O[C@H]3C[C@H](OC)[C@@H](O[C@H]4C[C@H](OC)[C@@H](O)[C@H](C)O4)[C@H](C)O3)[C@@H](C)/C=C/C=C3\CO[C@@H]4[C@H](O)C(C)=C[C@@H](C(=O)O1)[C@]34O)O2` (tested in a mixture with another compound) the AC50 was 8.22 µM (active). With `Oc1cc(Cl)ccc1Oc1ccc(Cl)cc1Cl` the AC50 was 20.4 µM (active) and 17.8 µM (active) and 20.9 µM (active). For `COC(=O)c1ccccc1S(=O)(=O)NC(=O)N(C)c1nc(C)nc(OC)n1`, the outcome was “inactive”. For `C[C@H]1[C@H](c2ccc(Cl)cc2)SC(=O)N1C(=O)NC1CCCCC1`, the AC50 was 20 µM (active). With `CCC(C)(NC(=O)c1cc(Cl)c(C)c(Cl)c1)C(=O)CCl` (stereo not given) the AC50 was 27.3 µM (active). In the case of `N#CN`, the outcome was “inactive”. In the case of `COC(=O)c1ccccc1CS(=O)(=O)NC(=O)Nc1nc(OC)cc(OC)n1`, the outcome was “inactive”. For `COC(=O)c1ccccc1S(=O)(=O)NC(=O)Nc1nc(C)nc(OC)n1`, the outcome was “inactive”. With `C#CCN1C(=O)COc2cc(F)c(N3C(=O)C4=C(CCCC4)C3=O)cc21` the outcome was “inactive”. In the case of `O=C(O)CCCOc1ccc(Cl)cc1Cl`, the outcome was “inactive”. In the case of `[2H]C1([2H])[n+]2ccccc2-c2cccc[n+]2C1([2H])[2H]`, the outcome was “inactive”. With `COc1nn(CSP(=S)(OC)OC)c(=O)s1` the outcome was “inactive”. In the case of `CCC(C)Nc1c([N+](=O)[O-])cc(C(C)(C)C)cc1[N+](=O)[O-]` (stereo not given), the AC50 was 19.7 µM (active). In the case of `CC1(C)C(C=C(Cl)Cl)C1C(=O)OC(C#N)c1ccc(F)c(Oc2ccccc2)c1` (stereo not given), the outcome was “inactive”.
